Measurements published in PubChem BioAssay AID602137 (NMMLSC, 2011).
Active and inactive are the calls of the source.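 How the source made its calls: active means EC50 at most 10 µM with percent response changing by at least 30% across doses, from a valid fit; inactive means the rest.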

assay: GST-GSH bead binding interference, SAR follow-up, counter-screen for Rab7 GTPase inhibitor project, biochemical, flow cytometry beads, round 1 (AID 602137); conditions: GST-GFP on GSH beads; series mostly up to 100 µM

| Structure (SMILES) | outcome |
| --- | --- |
| CCOC(=O)c1c(N)sc2ccccc12 | inactive |
| Cc1ccc(NC(=O)Nc2sc3c(c2C(=O)O)CCN(C)C3)cc1 | inactive |
| COc1ccc(C(=O)NC(=S)Nc2sc3c(c2C(=O)O)CC(C)(C)OC3)cc1 | inactive |
| CC1(C)CCc2sc(NC(=S)NC(=O)c3ccccc3)c(C(=O)O)c2C1 | inactive |
| CC1(C)Cc2c(sc(NC(=S)NC(=O)c3ccccc3)c2C(=O)O)CO1 | inactive |
| CCOC(=O)c1c(NC(=S)NC(=O)c2ccccc2)sc2ccccc12 | inactive |
| COc1cccc(C(=O)NC(=S)Nc2sc3c(c2C(=O)O)CC(C)(C)OC3)c1 | inactive |
| Cc1ccc(Nc2nc3sc4c(c3c(=O)o2)CCN(C)C4)cc1 | inactive |
| CN1CCc2c(sc3nc(Nc4ccc(F)cc4)oc(=O)c23)C1 | inactive |
| CC1(C)Cc2c(sc(NC(=S)NC(=O)c3cccc(F)c3)c2C(=O)O)CO1 | inactive |
| NS(=O)(=O)c1ccc(N2N=C(c3ccccc3)CC2c2ccccc2)cc1 (stereo not drawn) | inactive |
| CCOC(=O)c1c(NC(=O)Nc2ccc(C)cc2)sc2c1CCN(C)C2 | inactive |
| CC1(C)Cc2c(sc(NC(=S)NC(=O)c3ccccc3Br)c2C(=O)O)CO1 | inactive |
| CC(C)(C)OC(=O)c1c(NC(=S)NC(=O)c2ccccc2)sc2c1CCOC2 | inactive |
| COC(=O)c1c(NC(=S)NC(=O)c2ccccc2)sc2c1CC(C)(C)OC2 | inactive |
| COC(=O)c1c(N)sc2c1CC(C)(C)OC2 | inactive |
| CC1(C)Cc2c(sc(NC(=S)Nc3ccccc3)c2C(=O)O)CO1 | inactive |
| CCOC(=O)c1c(NC(=O)NC(C)(C)C)sc2c1CCN(C)C2 | inactive |
